From the supplement of paper PMC9262897, “Low-cost anti-mycobacterial drug discovery using engineered E. coli” (Nature Communications, 2022)
Where a name gives a salt, the structure may show the parent alone. ± gives the standard deviation of the averaged measurements.

Tested on: E. coli TESEC Mtb Alr
Experiment: growth (OD600 after 10 h); higher = more growth (less inhibition)
Conditions: compound 0.1 mM
Method: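 TESEC Mtb Alr E. coli, or the Alr+ wild-type control, in 384-well plates with Prestwick library compounds at 0.1 mM and 1% DMSO, across arabinose induction levels of 1E3 to 1E7 nM. Growth is read as OD600 after 10 h at 37 °C in triplicate biological replicates.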

[1] = arabinose 1000 nM, raw OD600 reference: median of DMSO wells 0.294, cell-free background 0.041
[2] = arabinose 10000 nM, raw OD600 reference: median of DMSO wells 0.264, cell-free background 0.041
[3] = arabinose 100000 nM, raw OD600 reference: median of DMSO wells 0.201, cell-free background 0.041
[4] = arabinose 1000000 nM, raw OD600 reference: median of DMSO wells 0.193, cell-free background 0.041
[5] = arabinose 10000000 nM, raw OD600 reference: median of DMSO wells 0.146, cell-free background 0.041

Row | SMILES | growth [1] | growth [2] | growth [3] | growth [4] | growth [5]
1 | CCOC(=O)[C@H](CCc1ccccc1)N[C@@H](C)C(=O)N1CCC[C@H]1C(=O)O [Enalapril maleate] | 0.296 ± 0.017 | 0.25 ± 0.0032 | 0.231 ± 0.03 | 0.174 ± 0.0046 | 0.161 ± 0.009
2 | CCCCOc1ccc(OCCCN2CCOCC2)cc1 [Pramoxine hydrochloride] | 0.268 ± 0.018 | 0.263 ± 0.011 | 0.195 ± 0.013 | 0.146 ± 0.0024 | 0.163 ± 0.0035
3 | CN(CCCCCCCCCCN(C)C(=O)Oc1cccc([N+](C)(C)C)c1)C(=O)Oc1cccc([N+](C)(C)C)c1 [Demecarium bromide] | 0.0415 ± 0.00053 | 0.03993 ± 5.8e-05 | 0.0453 ± 0.0065 | 0.03943 ± 0.00023 | 0.0426 ± 0.0012
4 | CC(C)OC(=O)C(C)(C)Oc1ccc(C(=O)c2ccc(Cl)cc2)cc1 [Fenofibrate] | 0.235 ± 0.015 | 0.245 ± 0.0051 | 0.143 ± 0.0063 | 0.0897 ± 0.0018 | 0.161 ± 0.0021
5 | COc1cc(NS(=O)(=O)c2ccc(N)cc2)nc(OC)n1 [Sulfadimethoxine] | 0.264 ± 0.011 | 0.177 ± 0.01 | 0.2126 ± 0.0014 | 0.106 ± 0.0049 | 0.139 ± 0.0065
6 | Cc1nnc(SCC2=C(C(=O)O)N3C(=O)[C@@H](NC(=O)Cn4cnnn4)[C@H]3SC2)s1 [Cefazolin sodium salt] | 0.3162 ± 0.0031 | 0.24 ± 0.0064 | 0.229 ± 0.0084 | 0.183 ± 0.0062 | 0.145 ± 0.0033
7 | O=c1[nH]c(=O)n([C@H]2C[C@H](O)[C@@H](CO)O2)cc1I [Idoxuridine] | 0.285 ± 0.0078 | 0.268 ± 0.012 | 0.206 ± 0.0098 | 0.203 ± 0.0061 | 0.15 ± 0.0075
8 | C#CCN(C)CCCOc1ccc(Cl)cc1Cl [Clorgyline hydrochloride] | 0.168 ± 0.0046 | 0.175 ± 0.0062 | 0.174 ± 0.0076 | 0.0744 ± 0.0031 | 0.133 ± 0.011
